Drawing on PubChem BioAssay (NCATS), this text covers Potency for 15 compounds.

Records with an inconclusive call do not appear. Where a call stands in place of a potency, no number is given. Active and inactive are the calls of the source. Calls come from the whole dose curve; as a rule, active = well fitted inhibition curve with a large enough effect in the repeat runs; inconclusive = weak or mixed curves; inactive = flat fitted curve, though single readings scatter.
Potency is the fitted concentration of half-maximal effect.

Cytochrome P450 2D6 (Homo sapiens), sequence (P10635 whole entry, looked up): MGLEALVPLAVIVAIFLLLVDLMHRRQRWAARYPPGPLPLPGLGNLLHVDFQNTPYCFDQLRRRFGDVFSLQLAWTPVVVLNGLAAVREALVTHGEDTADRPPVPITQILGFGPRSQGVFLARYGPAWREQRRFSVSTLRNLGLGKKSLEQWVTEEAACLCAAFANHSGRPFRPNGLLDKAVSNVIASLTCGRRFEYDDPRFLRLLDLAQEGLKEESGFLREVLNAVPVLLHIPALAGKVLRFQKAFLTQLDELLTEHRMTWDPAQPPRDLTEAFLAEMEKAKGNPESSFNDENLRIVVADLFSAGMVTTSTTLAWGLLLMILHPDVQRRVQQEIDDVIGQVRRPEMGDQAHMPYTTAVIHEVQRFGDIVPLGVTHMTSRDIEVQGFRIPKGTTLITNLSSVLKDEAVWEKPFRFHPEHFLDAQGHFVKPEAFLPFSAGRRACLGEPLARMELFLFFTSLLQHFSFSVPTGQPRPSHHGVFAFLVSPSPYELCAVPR

This assay concerns the target Cytochrome P450 2D6 (Homo sapiens) (UniProt P10635). Put plainly: Cytochrome P450 family 2 subfamily D member 6 (CYP2D6) small molecule antagonists: luciferase biochemical (cell-free) qHTS assay (AID 1645840). Note: nearly all actives have a fitted effect of over 55% in size. The conditions noted are these: P450-Glo CYP2D6 enzyme, luciferin luminescence, 1 h; series mostly up to 57.4 µM. In outline:
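P450-Glo luminescent screen: recombinant CYP2D6 enzyme–proluciferin substrate mix preincubated with compound 10 min at room temperature, then NADPH regeneration added for 1 h at room temperature. Detection reagent added for 20 min; luciferin light read as relative luminescence units.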
A general note: In qHTS, concentration-response curves come from the screen itself.
As for `O=C(O)c1n[nH]c2c1C[C@H]1C[C@@H]21`, the Potency entry was “inactive”.

For the compound `Cc1cc(N2CCCCC2)nc2ccccc12`, the Potency was 10.7 µM (active).

`CCNC(=O)[C@H]1O[C@H](n2cnc3c(NCC(c4ccccc4)c4ccccc4)nc(C(=O)NCCNC(=O)NC4CCN(c5ccccn5)CC4)nc32)[C@H](O)[C@@H]1O`: the Potency is 23.9 µM (active).

`CCc1c(CC(N)=O)c2cc(OCCCP(=O)(O)O)ccc2n1Cc1ccccc1`: the Potency entry was “inactive”.

Take `CN(C)c1cccc(-c2c3c(=O)n(-c4ccccc4Cl)[nH]c3cc(=O)n2C)c1`: the Potency result was “inactive”.

In the case of `Cc1cc(C)c(S(=O)(=O)N(Cc2ccc(-c3cccc(S(C)(=O)=O)c3)cc2)Cc2ccc(C(F)(F)F)o2)c(C)c1`, the Potency result was “inactive”.

As for `CC1(C)CCC(C)(C)c2cc([C@@H](O)C(=O)Nc3ccc(C(=O)O)cc3F)ccc21`, the Potency entry was “inactive”.

Regarding `CN1CCC(c2c[nH]c3ccc(NC(=O)c4ccc(F)cc4)cc23)CC1`, the Potency is 16.9 µM (active).

Turning to `CCC(CC)n1ccc2c(C(=O)NCc3c(C)cc(C)[nH]c3=O)cc(C#N)cc21`, the Potency entry is “inactive”.

As to `FC(F)(F)c1cc(C(F)(F)F)c2ccc3nc(-c4nnco4)cn3c2n1`, the Potency entry was “inactive”.

With `COCCCNCC1COc2ccccc2O1` (stereo not given), the Potency was 9.52 µM (active).

Take `CC(=O)N1CCN(NC(=O)c2ccc(F)cc2)CC1`: the Potency entry is “inactive”.

On to `C[C@@H](Nc1cc(NS(=O)(=O)N2CCC2)nc(SCc2cccc(F)c2F)n1)[C@@H](O)CO`, for which the Potency result is “inactive”.

`O=C1N(CC2CCCCN2)CCN1c1ccccc1` (stereo not given): the Potency is 15.1 µM (active).

On to `Cc1[nH]cnc1C1CCN(c2nc3cccc4c3n2CCC4=O)CC1`, for which the Potency is 9.52 µM (active).
